This is part of a sample that, as a whole, favours compounds with a hit. Of some 83,000 tested, about 20% had one in any assay.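 Cell lines were cultured in 96-well plates, exposed to a single compound concentration, and assessed for percent growth 48 hours later.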 A number with no mark means an inactive call. Activity calls are given as the source filed them. The calls were made as follows: active = growth percent below 10; inactive = the rest.

Test systems include HCT-15 colon; HT29 colon; SNB-19 CNS; U251 CNS; PC-3 prostate; SK-MEL-5 melanoma; UACC-62 melanoma; LOX IMVI melanoma; SK-MEL-28 melanoma.
Assay in all cases: NCI-60 one-dose screen, 48 h (100 = growth as untreated, 0 = no growth, -100 = all killed)
Common to all, as to conditions: 10 µM unless noted

As for `O=C(COc1ccc(Cl)cc1Cl)N1N=C(c2ccc(Cl)cc2Cl)CC1(O)c1cc(F)c(Cl)cc1Cl` (centres undefined), the growth with HCT-15 colon was 158%; in the experiment with HT29 colon it was 116%; in the experiment with SNB-19 CNS it was 88%; with U251 CNS it was 131%; in the experiment with PC-3 prostate, 102%; with SK-MEL-5 melanoma, 80.8%. Further, the growth was 156% in the experiment with UACC-62 melanoma, 128% in the experiment on LOX IMVI melanoma and 141% with SK-MEL-28 melanoma.

Regarding `CC(CN(C)C)CN1c2ccccc2CCc2ccccc21` (centres undefined), the growth was 89.9% with HCT-15 colon; 56.7% with HT29 colon; 96.8% in the experiment with SNB-19 CNS; 85.6% in the experiment with U251 CNS; 66.7% in the experiment on PC-3 prostate; 77.9% in the experiment on SK-MEL-5 melanoma. The growth in the experiment with UACC-62 melanoma is 77.1%; in the experiment with LOX IMVI melanoma, 74.5%; in the experiment on SK-MEL-28 melanoma it was 84.9%.

`COc1ccc(-c2nnc(SCC(=O)Nc3ccc(C(=O)/C=C/c4ccc(Cl)cc4)cc3)o2)cc1OC`: the growth with HCT-15 colon was 81.3%; in the experiment on HT29 colon it was 89.8%; in the experiment with SNB-19 CNS, 84.6%; in the experiment with U251 CNS, 88.5%; in the experiment with PC-3 prostate, 84.6%; with SK-MEL-5 melanoma, 56.7%. In addition, the growth in the experiment with UACC-62 melanoma was 62.7%; in the experiment on LOX IMVI melanoma it was 79%; with SK-MEL-28 melanoma it was 82.2%.

Regarding `COc1ccccc1N1CCN(CCCOc2ccc(OCCCN3CCN(c4ccccc4OC)CC3)c(C(=O)c3cc(OC)c(OC)c(OC)c3)c2)CC1`, the growth with HCT-15 colon is 140%; in the experiment with HT29 colon, 101%; in the experiment on SNB-19 CNS it was 102%; in the experiment with U251 CNS, 118%; in the experiment with PC-3 prostate it was 95.9%; in the experiment with SK-MEL-5 melanoma, 87.6%. For the same molecule, the growth with UACC-62 melanoma is 109%; in the experiment on LOX IMVI melanoma it was 116%; in the experiment on SK-MEL-28 melanoma it was 115%.

In the case of `O=C(Cn1c2ccccc2c2ccncc21)N/N=C/c1cc(O)c(O)c(O)c1`, the growth is 105% in the experiment on HCT-15 colon; 103% with HT29 colon; 93.9% in the experiment on SNB-19 CNS; 101% in the experiment on U251 CNS; 102% in the experiment on PC-3 prostate; 101% with SK-MEL-5 melanoma. Further, the growth in the experiment on UACC-62 melanoma is 103%; in the experiment with LOX IMVI melanoma it was 96.9%; with SK-MEL-28 melanoma, 108%.

Regarding `COc1ccc(-c2nn(-c3ccc(NC(=O)c4cc(Cl)cc(Cl)c4)cc3)cc2-c2ccncc2)cc1Cl`, the growth is 21.7% in the experiment with HCT-15 colon; 8.22% (active) with HT29 colon; 82.8% with SNB-19 CNS; 39.2% with U251 CNS; 47.9% in the experiment on PC-3 prostate; 54.8% in the experiment with SK-MEL-5 melanoma. Besides, the growth with UACC-62 melanoma was 63.5%; in the experiment with LOX IMVI melanoma it was 22.9%; in the experiment with SK-MEL-28 melanoma it was 75.1%.

Turning to `COc1ccc(C2=NN(C(=O)COc3ccc(Cl)cc3)C(O)(c3cc(F)c(Cl)cc3Cl)C2)cc1OC` (centres undefined), the growth in the experiment with HCT-15 colon is 4.88% (active); in the experiment with HT29 colon it was -75.9% (active); with SNB-19 CNS, 62.7%; with PC-3 prostate it was 32.1%; in the experiment with SK-MEL-5 melanoma, 65.4%; in the experiment on UACC-62 melanoma, 52.5%. The growth in the experiment with LOX IMVI melanoma was -35.6% (active); with SK-MEL-28 melanoma, -51.6% (active).

Consider `C[C@@H]1CC2C3C[C@H](F)C4=CC(=O)C=C[C@]4(C)[C@@]3(F)[C@@H](O)C[C@]2(C)[C@@]1(O)C(=O)CO` (some centres undefined), for which the growth in the experiment on HCT-15 colon is 101%; in the experiment with HT29 colon it was 102%; in the experiment with SNB-19 CNS, 91.8%; in the experiment with U251 CNS, 105%; in the experiment on PC-3 prostate, 86.1%; with SK-MEL-5 melanoma, 90.4%. Also, the growth was 97.3% in the experiment with UACC-62 melanoma, 92.1% in the experiment on LOX IMVI melanoma and 108% in the experiment on SK-MEL-28 melanoma.

On to `Cc1[nH]n(C(=O)c2ccncc2)c(=O)c1N=Nc1ccc(S(=O)(=O)Nc2ccncn2)cc1`, for which the growth with HCT-15 colon was 112%; in the experiment on HT29 colon it was 109%; in the experiment with SNB-19 CNS, 105%; in the experiment with U251 CNS it was 105%; with PC-3 prostate it was 100%; in the experiment with SK-MEL-5 melanoma, 106%. Besides, the growth in the experiment on LOX IMVI melanoma was 93.6%; in the experiment with SK-MEL-28 melanoma, 112%.

As for `O=C(NCCNc1nccc(-c2c(-c3cccc(O)c3)nc3sccn23)n1)Nc1cc(C(F)(F)F)cc(C(F)(F)F)c1`, the growth in the experiment with HCT-15 colon is 79.2%; in the experiment with HT29 colon, 63.1%; with SNB-19 CNS, 90.8%; in the experiment with U251 CNS it was 77%; in the experiment with PC-3 prostate, 51.2%; in the experiment with SK-MEL-5 melanoma, 59.7%. Besides, the results for the growth in the experiment with UACC-62 melanoma, in the experiment on LOX IMVI melanoma and in the experiment on SK-MEL-28 melanoma were 54.4%, 60.6% and 68.8%, respectively.

As to `COc1cc2c(cc1OC)-c1c(oc3c4c(ccc3c1=O)OC(C)(C)C=C4)CO2`, the growth was 82.8% with HCT-15 colon; 89.5% in the experiment on HT29 colon; 75.5% in the experiment with SNB-19 CNS; 88.6% in the experiment with U251 CNS; 75.1% in the experiment on PC-3 prostate; 23.8% in the experiment with SK-MEL-5 melanoma. Moreover, the results for the growth with UACC-62 melanoma, in the experiment with LOX IMVI melanoma and with SK-MEL-28 melanoma were 61.1%, 63% and 93.8%, respectively.

In the case of `CCCCN(CCCC)c1ccc(C(=N)c2ccc(N(C)C)cc2)cc1`, the growth was -58.7% (active) in the experiment on HCT-15 colon; -50.8% (active) with HT29 colon; 6.19% (active) in the experiment on SNB-19 CNS; -17% (active) in the experiment with U251 CNS; -14.7% (active) in the experiment on PC-3 prostate; -99.8% (active) in the experiment with SK-MEL-5 melanoma. Further, the results for the growth in the experiment on UACC-62 melanoma, in the experiment with LOX IMVI melanoma and with SK-MEL-28 melanoma were -71.9% (active), -95.9% (active) and -70.1% (active), respectively.

For the molecule `CCOc1ccc(NC2=C(Cl)C(=O)c3ccccc3C2=O)cc1`, the growth in the experiment with HCT-15 colon was -79.9% (active); in the experiment with HT29 colon it was 98.2%; in the experiment on SNB-19 CNS, 62%; in the experiment on U251 CNS it was 56.9%; in the experiment on PC-3 prostate, 72.1%; in the experiment with SK-MEL-5 melanoma, 81.4%. Besides, the growth was 78.6% in the experiment on UACC-62 melanoma, -89.7% (active) in the experiment with LOX IMVI melanoma and 46.9% in the experiment on SK-MEL-28 melanoma.

In the case of `CCn1c(SC)nnc1-c1cc2c([nH]c3ccccc32)c(-c2cccc(O)c2)n1`, the growth is 20.4% with HCT-15 colon; 50.7% with HT29 colon; 52.8% in the experiment with SNB-19 CNS; 15.5% in the experiment with U251 CNS; 24.6% in the experiment with PC-3 prostate; -16.2% (active) with SK-MEL-5 melanoma. In addition, the values for the growth in the experiment on UACC-62 melanoma, in the experiment on LOX IMVI melanoma and with SK-MEL-28 melanoma were 36.7%, 16.5% and 41.3%, respectively.
